Source: PubChem BioAssay (Tox21)
Results filed as inconclusive are left out. A call without a number means that no potency is given here. Active and inactive are the calls of the source. Calls follow the shape of the dose curve; as a rule, active = well fitted cell-killing curve with a large enough effect in the repeat runs; inconclusive = weak or mixed curves, or effect the other way; inactive = flat fitted curve, though single readings scatter.

Experiment: cAMP Responsive Elements (CRE) small molecule antagonists, cell-based qHTS assay: qHTS cell viability counter screen (AID 2060913); also: nearly all actives have a fitted effect of over 40% in size
Settings: CRE-bla HEK293T viability, CellTiter-Glo luminescence, 5 h; series mostly up to 92.4 µM
Summary of the method: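 CRE-bla HEK293T cells were seeded in assay medium with 10% dialyzed FBS, incubated 18 hrs at 37 C, then exposed to compounds plus 0.25 uM final NKH477 for 3 hrs. Viability was read by CellTiter-Glo luminescence after 30 min, in the same wells.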

Q: For `O=C(NS(=O)(=O)/C=C/c1cccs1)c1ccc(F)cc1Br`, which Potency is on record?
A: The Potency was “inactive”.

Q: Which Potency does the source give for `O=C(NC(Cc1cc(=O)[nH]c2ccccc12)C(=O)O)c1ccc(Cl)cc1` (stereo not given) here?
A: The Potency was “inactive”.

Q: Which Potency does the source give for `CC[C@@]1(O)C(=O)OCc2c1cc1n(c2=O)Cc2c-1nc1ccccc1c2/C=N/OC(C)(C)C` here?
A: The Potency was “inactive”.

Q: For `C=Cc1ccccc1`, which Potency is on record?
A: Its Potency is “inactive”.

Q: For `NS(=O)(=O)c1ccccc1Cl`, which Potency is on record?
A: The Potency was “inactive”.

Q: Which Potency does the source give for `C=C[C@@]1(C)CC(=O)[C@]2(O)[C@@]3(C)[C@@H](O)CCC(C)(C)[C@@H]3[C@H](O)[C@H](OC(C)=O)[C@@]2(C)O1` here?
A: The Potency was “inactive”.

Q: With `CC(C)C1CCC(C(=O)N[C@H](Cc2ccccc2)C(=O)O)CC1` (stereo not given in full) as the compound, how does the Potency read?
A: Its Potency is “inactive”.

Q: With `CCCCCCOc1ccc(N)cc1` as the compound, how does the Potency read?
A: The Potency was “inactive”.

Q: For `O[C@@H](COc1cccc2ncccc12)CN1CCN(C2c3ccccc3[C@@H]3[C@H](c4ccccc42)C3(F)F)CC1` (stereo not given in full), which Potency is on record?
A: Its Potency is “inactive”.

Q: With `CC(C)(O)c1ccccc1CC[C@@H](SCC1(CC(=O)O)CC1)c1cccc(/C=C/c2ccc3ccc(Cl)cc3n2)c1` as the compound, how does the Potency read?
A: The Potency was “inactive”.

Q: Which Potency does the source give for `COc1ccnc2c1CCCCC2S(=O)c1nc2ccccc2[nH]1` (stereo not given) here?
A: Its Potency is “inactive”.

Q: Which Potency does the source give for `CCOC(=O)CC(O)(CC(=O)OCC)C(=O)OCC` here?
A: Its Potency is “inactive”.

Q: Which Potency does the source give for `Cc1noc(NS(=O)(=O)c2ccc(N)cc2)c1C` here?
A: Its Potency is “inactive”.

Q: For `C/C=C/C(=O)C1=C(C)CCCC1(C)C`, which Potency is on record?
A: The Potency was “inactive”.

Q: Which Potency does the source give for `COc1ccc(CCC(C)=O)cc1` here?
A: The Potency was “inactive”.

Q: Which Potency does the source give for `COc1ccccc1OCCNCC(O)COc1cccc2[nH]c3ccccc3c12` (stereo not given) here?
A: The Potency was “inactive”.

Q: With `CC(=O)OCc1ccco1` as the compound, how does the Potency read?
A: Its Potency is “inactive”.

Q: Which Potency does the source give for `C=Cc1cccc(C)c1` here?
A: Its Potency is “inactive”.

Q: For `C[C@]12C=CC(=O)C=C1[C@@H](F)C[C@@H]1[C@@H]2[C@@H](O)C[C@@]2(C)[C@H]1CC[C@]2(O)C(=O)CO`, which Potency is on record?
A: Its Potency is “inactive”.

Q: Which Potency does the source give for `COc1ccc2[nH]cc(CCNC(C)=O)c2c1` here?
A: Its Potency is “inactive”.

Q: Which Potency does the source give for `CCCCCCCCCCCCSCCOCCO` here?
A: Its Potency is “inactive”.

Q: For `CCCCCCCCCC`, which Potency is on record?
A: The Potency was “inactive”.

Q: Which Potency does the source give for `CCc1cccc(CC)c1` here?
A: Its Potency is “inactive”.

Q: With `O=CC1CC1` as the compound, how does the Potency read?
A: The Potency was “inactive”.

Q: For `C=CC(C)(CCC=C(C)C)OC(=O)CC(C)C` (stereo not given), which Potency is on record?
A: The Potency was “inactive”.

Q: For `O=C(O)C1CCC(C(=O)O)CC1` (stereo not given), which Potency is on record?
A: Its Potency is “inactive”.

Q: For `Nc1ccc(F)cc1`, which Potency is on record?
A: Its Potency is “inactive”.

Q: For `CC(CN=Cc1ccccc1O)N=Cc1ccccc1O` (stereo not given), which Potency is on record?
A: Its Potency is “inactive”.

Q: Which Potency does the source give for `CCCCC(CC)CN1CN(CC(CC)CCCC)CC(C)(N)C1` (stereo not given) here?
A: Its Potency is “inactive”.

Q: Which Potency does the source give for `CC(C)(c1ccc(Oc2ccc3c(c2)C(=O)OC3=O)cc1)c1ccc(Oc2ccc3c(c2)C(=O)OC3=O)cc1` here?
A: The Potency was “inactive”.

Q: For `COc1ccc(C)cc1`, which Potency is on record?
A: The Potency was “inactive”.

Q: With `Cc1nc([N+](=O)[O-])cn1-c1ccc([N+](=O)[O-])cc1` as the compound, how does the Potency read?
A: The Potency was “inactive”.

Q: With `COc1cccc2c1C(=O)c1c(O)c3c(c(O)c1C2=O)C[C@@](O)(C(=O)CO)C[C@@H]3O[C@H]1C[C@H](N)[C@H](O)[C@H](C)O1` as the compound, how does the Potency read?
A: The Potency was “inactive”.

Q: Which Potency does the source give for `CCCCCCCC/C=C\CCCCCCCC(=O)N(C)CC(=O)O` here?
A: Its Potency is “inactive”.

Q: With `CCCCCC(C)=O` as the compound, how does the Potency read?
A: The Potency was “inactive”.

Q: Which Potency does the source give for `CCCCOC(=O)C(C)O` (stereo not given) here?
A: The Potency was “inactive”.

Q: With `CCOC(=O)C(=O)CCCCCCl` as the compound, how does the Potency read?
A: The Potency was “inactive”.

Q: With `CNCC[C@@H](Oc1ccccc1C)c1ccccc1` as the compound, how does the Potency read?
A: Its Potency is “inactive”.

Q: With `CCN1CCCC1CNC(=O)c1cc(S(N)(=O)=O)ccc1OC` (stereo not given) as the compound, how does the Potency read?
A: Its Potency is “inactive”.

Q: Which Potency does the source give for `COc1ccc(C(=O)c2ccccc2)c(O)c1` here?
A: The Potency was “inactive”.
